Assay outcomes from PubChem.
A selection: hits, their analogues and other compounds. The true share with any hit is near 13%.
HCV inhibitor: blocks hepatitis C virus; Huh7.5.1 HCVcc-Cre infection, luciferase reporter, 44 h; Potency, µM (titrated, usually from 41.8 µM), for inactives: at the top dose activity change, negative = inhibition, usual class: inhibitors; 340,000 tested, 3.4% active; note: potency is the fitted concentration of half-maximal effect
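Infectious HCV cell culture screen: compound-treated cells (1,000/well, pre-plated 4 h) are infected with HCVcc-Cre at roughly 0.5 moi and grown 44 h. Infection is quantified by luciferase signal after 15 min substrate incubation at room temperature.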
Pf growth 48h: inhibits P. falciparum growth in the first generation, 48 h; AID 504832; Potency, µM (doses to about 28.7 µM), without a hit: top-dose activity change, negative = inhibition, actives largely listed as inhibitors; P. falciparum luciferase growth in erythrocytes, 48 h; 310,000 tested, 5.9% active; note: potency is the fitted concentration of half-maximal effect
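Parasite viability was followed by luminescence of a genomically integrated firefly luciferase. Cultures held 0.1% parasitemia at 2% hematocrit (final), incubated under 5% CO2 at 37 C.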
HCMV antiviral: inhibitors of human cytomegalovirus. HFF cells, HCMV-luciferase reporter, 72 h; stronger effect = lower value. activity change, negative = inhibition, % at 57.5 µM. 410,000 tested, 4.5% active; in the data active = activity change below about -60%; inconclusive = no clear call, values can overlap the other calls; inactive = above about -39%
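Luciferase read-out from HCMV-luciferase-infected HFFs (MOI 1 PFU/cell) 72 h post infection at 37C; compounds added after 16 h cell attachment; activity normalized between buffer-only basal and Salinomycin (10uM) inhibitor controls.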
Pf growth 96h: P. falciparum growth inhibition at 96 hour, primary screen for plastid delayed-death inhibitors. Potency, µM (series often up to 28.7 µM), without a hit: at the top dose activity change, negative = inhibition, hits mostly inhibitors. 320,000 tested, 6.9% active. P. falciparum luciferase reporter growth, 96 h; note: potency is the fitted concentration of half-maximal effect
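P. falciparum expressing integrated firefly luciferase grown in erythrocytes (2% hematocrit, 0.05% parasitemia final) with compounds for 96 hours at 37 C, 5% CO2. Growth inhibition read as loss of luminescence after adding luciferase detection reagent.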
Active calls of the source: *; ? = inconclusive; nt = no result given; [ ] = another dose, or the depositor's remark. Unless noted, calls come from the whole dose curve; as a rule, active = well fitted inhibition curve with a large enough effect; inconclusive = small, poorly fitted or top-dose-only effect, or another doubt; inactive = no such curve, though single readings can be large or run the other way. % is set by controls: 0 for no effect and ±100 for the full control effect.

SMILES | HCV inhibitor | Pf growth 48h | HCMV antiviral | Pf growth 96h
O=C(COc1ccccc1)NCc1ccccc1 | 14.8% | nt | ? | 55.4%
CCOc1ccc(S(=O)(=O)Nc2ccc(C(=O)N(CC)CC(=O)NCc3cccs3)cc2)cc1 | nt | nt | -72.2* | nt
Cc1ccc(-c2cn3cccnc3n2)cc1NC(=O)Nc1ccc(F)cc1 | nt | nt | 9.2 | nt
COc1cccc(N2CCN(c3nc(-c4ccccc4C)cc(=O)[nH]3)CC2)c1 | ? | ? | -98.3* | ?
CCOc1ccc2[nH]c(=O)c(C(c3nnnn3Cc3ccco3)N3CCC(C)CC3)cc2c1 (centres undefined) | 2.4% | ? | -11.0 | 25.0%
Cc1ccc(-c2cc(=O)c3cc(C)ccc3[nH]2)cc1 | ? | -6.1% | 0.5 | ?
O=[N+]([O-])c1ccc(NS(=O)(=O)c2cccc3cccnc23)cc1 | 8.4% | 0.6% | -23.4 | 11.7µM*
CC(C)(C)c1nc(SCC(=O)N2CC(=O)Nc3ccccc32)c2ccccc2n1 | -26.6% | -18.9% | -18.6 | 4.6%
Cc1cc(N=Nc2ccc(Cl)cc2)cc(CN2CCCC2)c1O | ? | 0.233µM* | 5.1 | 0.294µM*
CC(=O)N1CCc2cc(S(=O)(=O)N3c4ccccc4CC3C)ccc21 (centres undefined) | ? | -14.5% | -77.1* | nt
COC(=O)C1=C(c2ccc(OCc3ccccc3)cc2)C[C@@H]2CC[C@H]1N2C(=O)NC1CCN(Cc2ccccc2)CC1 | ? | 9.28µM* | nt | ?
CCn1nc(C)c(CN2CCc3c([nH]c4ccccc34)C2c2ccc(F)c(OC)c2)c1C (centres undefined) | ? | 2.62µM* | -76.0* | ?
CC(CCc1ccc(O)cc1)N1CCC(Oc2ccc(C(=O)N3CCCC3)cc2)CC1 (centres undefined) | -0.6% | -17.0% | -60.3* | -14.7%
Cc1ccc(-c2nnc(SCCC(=O)N3CCOCC3)o2)cc1 | 15.3% | 81.2% | -100.5* | ?
CCOc1ccccc1CNC(=O)CN(c1ccc(C)cc1)S(=O)(=O)N(C)C | nt | nt | -0.6 | nt
C=C[C@@H]1CN2CC[C@H]1C[C@H]2[C@H](O)c1ccnc2ccccc12 | nt | 0.135µM* | nt | 0.0536µM*
Cc1ccc(C(=O)Oc2cccc(-n3cnnn3)c2)cc1 | 3.5% | 261.5% | 57.1 | -29.2%
O=C(Cc1ccc(S(=O)(=O)N2CCOCC2)s1)N1CCN(S(=O)(=O)c2ccc(Cl)cc2)CC1 | -29.6% | 7.38µM* | -10.6 | 4.65µM*
COc1cc(/C=C/c2nc3cc(Cl)ccc3c(=O)n2-c2ccc(C)cc2C)cc(OC)c1OC | nt | nt | 24.0 | nt
COc1ccccc1/C=C/c1nc(C#N)c(NCC(C)C)o1 | nt | nt | -70.4* | nt
O=C1C2CCCCC2C(=O)N1c1ccc(NC2CCN(Cc3ccccc3)CC2)c([N+](=O)[O-])c1 (centres undefined) | -9.2% | ? | -17.4 | -8.1%
COc1cc2c(cc1OC)C(COc1ccc3c(C)cc(=O)oc3c1)N(C(=O)Cc1ccccc1)CC2 (centres undefined) | nt | nt | 25.8 | nt
COCCNc1oc(-c2ccccc2)nc1S(=O)(=O)c1ccc(Br)cc1 | nt | nt | -35.6 | nt
Cc1cc(C)cc(NC(=O)C(OC(=O)c2ccc(NC(=O)CC#N)cc2)c2ccccc2)c1 (centres undefined) | -3.4% | 10.4µM* | -4.3 | 10.4µM*
CCOc1cc(Br)c(CC(=O)O)cc1OCC | 0.1% | 130.7% | 2.7 | -7.1%
SMILES | HCV inhibitor | Pf growth 48h | HCMV antiviral | Pf growth 96h
CC(=O)c1cccc(-c2ccnc3c2CC(C(=O)NCc2ccc(F)c(F)c2)O3)c1 (centres undefined) | nt | nt | 28.6 | nt
CCn1cc(CN2CCc3c([nH]c4ccccc34)C2c2cccc(O)c2)c(C)n1 (centres undefined) | -9.6% | -17.0% | 27.1 | -1.3%
O=C(/C=C/c1ccccc1)N1c2ccccc2Sc2ccc(C(F)(F)F)cc21 | 31.1% | ? | -18.1 | 45.3%
CN(C)Cc1c(C(C)(C)O)[nH]c2cc(F)ccc12 | nt | nt | -6.8 | nt
COc1ccc(-c2noc(CSc3nnc(-c4ccncc4)n3-c3ccc(C)c(C)c3)n2)cc1 | nt | nt | -3.4 | nt
CCN1CCN(C(CNS(=O)(=O)c2ccc(OC)c(C)c2)c2cccnc2)CC1 (centres undefined) | 0.4% | -5.0% | 28.9 | 14.7µM*
Cc1cccc(NC(=S)Nc2cccc3ccccc23)c1 | ? | 10.4µM* | -36.8 | ?
Cc1ccccc1C(=O)N1CCN(c2ccc([N+](=O)[O-])c(NCc3ccco3)c2)CC1 | 12.6µM* | 13.1µM* | -27.5 | ?
CCCOc1cccc(C(=O)N(Cc2ccccc2)C2CCS(=O)(=O)C2)c1 (centres undefined) | 13.8% | 2.6% | -65.7* | ?
Cc1ccc(OCCCCNC(C)c2ccccc2)c(C)c1 (centres undefined) | 10µM* | ? | 12.4 | ?
c1ccc(-c2noc(CN3CCN(c4ccccc4)CC3)n2)cc1 | -0.5% | nt | 14.3 | 7.38µM*
O=C1[C@H]2[C@@H](c3ccc(F)cc3)N3C(=O)N(c4ccc(Br)cc4)C(=O)[C@@]3(Cc3ccc(Cl)cc3)[C@H]2C(=O)N1C1CCCCC1 | 2.4% | ? | -9.5 | 3.29µM*
O=C(Cc1ccc(S(=O)(=O)N2CCCC2)s1)N1CCN(c2ccccc2)CC1 | 13.8% | -8.2% | -3.4 | ?
COC(=O)c1cc(NC(=O)c2cc(-c3ccc(OC)cc3)oc2C(F)(F)F)ccc1N1CCOCC1 | 7.08µM* | 8.28µM* | -24.8 | 9.28µM*
Cc1oc(-c2ccccc2)nc1CN1C(=O)C(C)N=C(c2ccccc2F)c2cc(Cl)ccc21 (centres undefined) | ? | ? | 27.3 | 2.33µM*
CC(C)CN(C(=O)/C=C/c1nc2ccccc2s1)C1CCS(=O)(=O)C1 (centres undefined) | ? | ? | -32.1 | 7.38µM*
CN(C)CCNC(=O)c1cc(Sc2ccc(F)cc2)nc2ccccc12 | nt | -25.6% | nt | -19.7%
CC1=C(c2ccc(C)c(C)c2)S(=O)(=O)N=C1N1CCC(C(=O)Nc2ccc(Cl)cc2)CC1 | nt | nt | -84.2* | nt
COc1ccc([C@H]2CC(=O)C=C(c3cc(F)ccc3F)C2)cc1OC | 11.2µM* | ? | -2.8 | ?
COC(=O)C1c2ccccc2-c2ccccc21 | -10.8% | -1.4% | -26.4 | -3.4%
O=[N+]([O-])c1ccc(NC2CCCC2)c2ccncc12 | -6.4% | ? | nt | -13.0%
COc1ccc(CCNC(=O)c2cc(-c3ccccc3O)n[nH]2)cc1OC | 8.9% | 13.1µM* | ? | 2.6%[5.75 µM]
CS(=O)(=O)OCC(O)C(O)COS(C)(=O)=O (centres undefined) | nt | -11.3% | nt | -16.1%
CCOC(=O)c1c(C)sc(Sc2ccc(Cl)cc2[N+](=O)[O-])c1OC | 6.6% | 3.7µM* | -7.3 | nt
O=C(NCCCn1ccnc1)c1cn(-c2ccccc2)nc1-c1ccc(F)cc1 | -4.9% | ? | 63.9 | 6.6%
C=CC1CN2CCC1CC2C(O)c1ccnc2ccccc12 (centres undefined) | -3.7% | nt | -6.0 | nt
NS(=O)(=O)c1ccc(CCNC(=O)CCCCCNc2nc(=S)[nH]c3ccccc23)cc1 | 9.9% | -7.2% | 21.6 | 2.94µM*
